# The sample as a whole holds a higher share of the strongest signals than the screen did.
# B1: GALT1 615 (Arabidopsis thaliana), Q8L7F9 (protein)
# chain: DPMRGSHHHHHHGMASMTGGQQMGRDLYDDDDKSRLQKPYITAAASVVVTPNTTLPMEWLRITLPDFMKEARNTQEAISGDDIAVVSGLFVEQNVSKEEREPLLTWNRLESLVDNAQSLVNGVDAIKEAGIVWESLVSAVEAKKLVDVNENQTRKGKEELCPQFLSKMNATEADGSSLKLQIPCGLTQGSSITVIGIPDGLVGSFRIDLTGQPLPGEPDPPIIVHYNVRLLGDKSTEDPVIVQNSWTASQDWGAEERCPKFDPDMNKKVDDLDECNKMVGGEINRTSSTSLQSNTSRGVPVAREASKHEKYFPFKQGFLSVATLRVGTEGMQMTVDGKHITSFAFRDTLEPWLVSEIRITGDFRLISILA
# B2: Flo5 (Saccharomyces cerevisiae), P38894 (protein)
# chain: MGSSHHHHHHSSGLVPRGSHMSGATEACLPAGQRKSGMNINFYQYSLKDSSTYSNAAYMAYGYASKTKLGSVGGQTDISIDYNIPCVSSSGTFPCPQEDSYGNWGCKGMGACSNSQGIAYWSTDLFGFYTTPTNVTLEMTGYFLPPQTGSYTFSFATVDDSAILSVGGSIAFECCAQEQPPITSTNFTINGIKPWDGSLPDNITGTVYMYAGYYYPLKVVYSNAVSWGTLPISVELPDGTTVSDNFEGYVYSFDDDLSQSNCTIPDPSIH
# Columns and labels:
# Test in all cases: glycan array binding signal (z-score within array); higher = stronger binding
# Conditions in all cases: glycan notation: IUPAC condensed, linker removed
# [1] = target: Fuc(a1-2)Gal(b1-3)GalNAc(b1-3)Gal
# Procedure, shortened: (§1)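 Glycan array data came from 3228 arrays in the Consortium for Functional Glycomics database, and only arrays with an available protein sequence were kept. Glycan names were put into IUPAC-condensed notation, and columns mapping to the same glycan were averaged. The binding signal is a within-array Z-score, averaged across arrays of one protein sequence run at different concentrations or buffers and across linkers. A negative Z-score can be read as non-binding.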
# Fuc(a1-2)Gal(b1-4)GlcNAc = target: Fuc(a1-2)Gal(b1-4)GlcNAc
# Procedure, shortened: as §1
# [2] = target: Fuc(a1-2)Gal(b1-4)[Fuc(a1-3)]GlcNAc
# Procedure, shortened: as §1
# [3] = target: Fuc(a1-2)Gal(b1-4)[Fuc(a1-3)]GlcNAc(b1-3)Gal(b1-4)[Fuc(a1-3)]GlcNAc(b1-3)Gal(b1-4)[Fuc(a1-3)]GlcNAc
# Procedure, shortened: as §1
# [4] = target: Fuc(a1-2)[GalNAc(a1-3)]Gal(b1-4)[Fuc(a1-3)]GlcNAc
# Procedure, shortened: as §1
# [5] = target: Gal(b1-3)GalNAc(b1-4)Gal(b1-4)Glc
# Procedure, shortened: as §1
# [6] = target: Gal(b1-3)GlcNAc(b1-3)Gal(b1-3)GlcNAc
# Procedure, shortened: as §1
# [7] = target: Gal(b1-4)GlcNAc(b1-2)Man(a1-3)Man(b1-4)GlcNAc(b1-4)GlcNAc
# Procedure, shortened: as §1
# [8] = target: Gal(b1-4)GlcNAc(b1-2)Man(a1-3)[Gal(b1-4)GlcNAc(b1-2)Man(a1-6)]Man(b1-4)GlcNAc(b1-4)GlcNAc
# Procedure, shortened: as §1
# [9] = target: Gal(b1-4)GlcNAc(b1-6)GalNAc
# Procedure, shortened: as §1
# Gal3S(b1-4)GlcNAc = target: Gal3S(b1-4)GlcNAc
# Procedure, shortened: as §1
# Gal3S(b1-4)GlcNAc6S = target: Gal3S(b1-4)GlcNAc6S
# Procedure, shortened: as §1
# Gal6S(b1-4)GlcNAc6S = target: Gal6S(b1-4)GlcNAc6S
# Procedure, shortened: as §1
# Glc(a1-4)Glc = target: Glc(a1-4)Glc
# Procedure, shortened: as §1
# [10] = target: GlcNAc(a1-4)Gal(b1-4)GalNAc
# Procedure, shortened: as §1
# [11] = target: GlcNAc(a1-4)Gal(b1-4)GlcNAc(b1-3)Gal(b1-4)GlcNAc
# Procedure, shortened: as §1
# [12] = target: GlcNAc(b1-2)Man(a1-3)[GlcNAc(b1-2)Man(a1-6)]Man(b1-4)GlcNAc(b1-4)[Fuc(a1-6)]GlcNAc
# Procedure, shortened: as §1
# GlcNAc(b1-3)GalNAc = target: GlcNAc(b1-3)GalNAc
# Procedure, shortened: as §1
# [13] = target: GlcNAc(b1-3)[GlcNAc(b1-6)]Gal(b1-4)GlcNAc
# Procedure, shortened: as §1
# Kdn(a2-3)Gal(b1-3)GalNAc = target: Kdn(a2-3)Gal(b1-3)GalNAc
# Procedure, shortened: as §1
# [14] = target: Man(a1-2)Man(a1-6)[Man(a1-3)]Man(a1-6)[Man(a1-2)Man(a1-2)Man(a1-3)]Man(b1-4)GlcNAc(b1-4)GlcNAc
# Procedure, shortened: as §1
# [15] = target: Neu5Ac(a2-3)Gal(b1-3)GlcNAc6S
# Procedure, shortened: as §1
# [16] = target: Neu5Ac(a2-3)Gal(b1-4)GlcNAc(b1-6)[Neu5Ac(a2-3)Gal(b1-3)]GalNAc
# Procedure, shortened: as §1
# [17] = target: Neu5Ac(a2-3)Gal(b1-4)GlcNAc6S
# Procedure, shortened: as §1
# [18] = target: Neu5Ac(a2-3)Gal(b1-4)[Fuc(a1-3)]GlcNAc(b1-3)Gal(b1-4)GlcNAc
# Procedure, shortened: as §1
# [19] = target: Neu5Gc(b2-6)Gal(b1-4)GlcNAc
# Procedure, shortened: as §1
# Fuc(a1-2)Gal(b1-4)Glc = target: Fuc(a1-2)Gal(b1-4)Glc
# Procedure, shortened: as §1
# [20] = target: Fuc(a1-2)Gal(b1-4)GlcNAc(b1-3)Gal(b1-4)GlcNAc(b1-3)Gal(b1-4)GlcNAc
# Procedure, shortened: as §1
# [21] = target: Fuc(a1-2)Gal(b1-4)[Fuc(a1-3)]GlcNAc(b1-3)Gal(b1-4)[Fuc(a1-3)]GlcNAc
# Procedure, shortened: as §1
# [22] = target: Fuc(a1-2)[Gal(a1-4)]Gal(b1-4)GlcNAc
# Procedure, shortened: as §1
# [23] = target: Fuc(a1-2)[GalNAc(a1-4)]Gal(b1-4)GlcNAc
# Procedure, shortened: as §1
# [24] = target: Fuc(a1-3)[Gal(b1-4)]Glc6S
# Procedure, shortened: as §1
# [25] = target: Fuc(a1-3)[Gal(b1-4)]GlcNAc(b1-2)Man(a1-6)[Gal(b1-4)GlcNAc(b1-2)Man(a1-3)]Man(b1-4)GlcNAc(b1-4)GlcNAc
# Procedure, shortened: as §1
# [26] = target: Fuc(a1-3)[Gal(b1-4)]GlcNAc(b1-4)Gal(b1-4)[Fuc(a1-3)]GlcNAc(b1-4)Gal(b1-4)[Fuc(a1-3)]GlcNAc
# Procedure, shortened: as §1
# [27] = target: Fuc(a1-3)[Neu5Ac(a2-3)]Gal(b1-4)GlcNAc(b1-3)GalNAc
# Procedure, shortened: as §1
# [28] = target: Gal(b1-3)[Fuc(a1-4)]GlcNAc
# Procedure, shortened: as §1
# [29] = target: Gal(b1-3)[Neu5Ac(b2-6)]GalNAc
# Procedure, shortened: as §1
# [30] = target: Gal(b1-4)GalNAc(a1-3)[Fuc(a1-2)]Gal(b1-4)GlcNAc
# Procedure, shortened: as §1
# Gal3S(b1-3)GalNAc = target: Gal3S(b1-3)GalNAc
# Procedure, shortened: as §1
# Gal3S(b1-4)Glc6S = target: Gal3S(b1-4)Glc6S
# Procedure, shortened: as §1
# Gal6S(b1-4)Glc = target: Gal6S(b1-4)Glc
# Procedure, shortened: as §1
# Glc(b1-6)Glc = target: Glc(b1-6)Glc
# Procedure, shortened: as §1
# [31] = target: GlcNAc(b1-3)Gal(b1-4)GlcNAc(b1-3)Gal(b1-4)GlcNAc
# Procedure, shortened: as §1
# [32] = target: GlcNAc(b1-4)[GlcNAc(b1-6)]GalNAc
# Procedure, shortened: as §1
# [33] = target: Man(a1-2)Man(a1-2)Man(a1-3)Man
# Procedure, shortened: as §1
# [34] = target: Man(a1-3)[Man(a1-6)]Man(a1-6)[Man(a1-3)]Man
# Procedure, shortened: as §1
# [35] = target: Neu5Ac(a2-3)Gal(b1-4)GlcNAc(b1-6)[Gal(b1-3)]GalNAc
# Procedure, shortened: as §1
# Neu5Ac(a2-8)Neu5Ac = target: Neu5Ac(a2-8)Neu5Ac
# Procedure, shortened: as §1
# [36] = target: Neu5Ac(a2-8)Neu5Ac(a2-3)[GalNAc(b1-4)]Gal(b1-4)Glc
# Procedure, shortened: as §1
# [37] = target: Neu5Ac(a2-8)Neu5Ac(a2-8)Neu5Ac(a2-8)Neu5Ac(a2-3)[GalNAc(b1-4)]Gal(b1-4)Glc
# Procedure, shortened: as §1
# [38] = target: Neu5Ac9Ac(a2-3)Gal(b1-4)GlcNAc
# Procedure, shortened: as §1
binder,measurement,setting,value
B1,glycan array binding signal (z-score),[1],8.63
same,glycan array binding signal (z-score),Fuc(a1-2)Gal(b1-4)GlcNAc,-0.374
same,glycan array binding signal (z-score),[2],4.77
same,glycan array binding signal (z-score),[3],1.95
same,glycan array binding signal (z-score),[4],1.82
same,glycan array binding signal (z-score),[5],-0.508
same,glycan array binding signal (z-score),[6],-0.271
same,glycan array binding signal (z-score),[7],-0.484
same,glycan array binding signal (z-score),[8],0.081
same,glycan array binding signal (z-score),[9],-0.439
same,glycan array binding signal (z-score),Gal3S(b1-4)GlcNAc,-0.208
same,glycan array binding signal (z-score),Gal3S(b1-4)GlcNAc6S,-0.044
same,glycan array binding signal (z-score),Gal6S(b1-4)GlcNAc6S,-0.309
same,glycan array binding signal (z-score),Glc(a1-4)Glc,3.74
same,glycan array binding signal (z-score),[10],8
same,glycan array binding signal (z-score),[11],-0.46
same,glycan array binding signal (z-score),[12],6.45
same,glycan array binding signal (z-score),GlcNAc(b1-3)GalNAc,-0.386
same,glycan array binding signal (z-score),[13],-0.348
same,glycan array binding signal (z-score),Kdn(a2-3)Gal(b1-3)GalNAc,-0.772
same,glycan array binding signal (z-score),[14],-0.415
same,glycan array binding signal (z-score),[15],-0.079
same,glycan array binding signal (z-score),[16],-0.225
same,glycan array binding signal (z-score),[17],-0.078
same,glycan array binding signal (z-score),[18],0.904
same,glycan array binding signal (z-score),[19],-0.419
B2,glycan array binding signal (z-score),[1],1.59
same,glycan array binding signal (z-score),Fuc(a1-2)Gal(b1-4)Glc,1.59
same,glycan array binding signal (z-score),[20],-0.14
same,glycan array binding signal (z-score),[21],-0.205
same,glycan array binding signal (z-score),[22],-0.23
same,glycan array binding signal (z-score),[23],3.78
same,glycan array binding signal (z-score),[24],-0.024
same,glycan array binding signal (z-score),[25],-0.206
same,glycan array binding signal (z-score),[26],-0.162
same,glycan array binding signal (z-score),[27],-0.232
same,glycan array binding signal (z-score),[28],-0.153
same,glycan array binding signal (z-score),[29],-0.121
same,glycan array binding signal (z-score),[30],-0.189
same,glycan array binding signal (z-score),Gal3S(b1-3)GalNAc,-0.17
same,glycan array binding signal (z-score),Gal3S(b1-4)Glc6S,8.31
same,glycan array binding signal (z-score),Gal6S(b1-4)Glc,-0.082
same,glycan array binding signal (z-score),Glc(b1-6)Glc,-0.203
same,glycan array binding signal (z-score),[31],-0.027
same,glycan array binding signal (z-score),[13],-0.156
same,glycan array binding signal (z-score),[32],-0.139
same,glycan array binding signal (z-score),[33],6.07
same,glycan array binding signal (z-score),[34],3.11
same,glycan array binding signal (z-score),[35],-0.196
same,glycan array binding signal (z-score),Neu5Ac(a2-8)Neu5Ac,-0.148
same,glycan array binding signal (z-score),[36],-0.104
same,glycan array binding signal (z-score),[37],-0.149
same,glycan array binding signal (z-score),[38],-0.126

# — the supplement of paper PMC8728848
